# From publication PMC6925144, “A prospective compound screening contest identified broader inhibitors for Sirtuin 1” (Scientific Reports, 2019)
# The full ranking holds about 3,200 compounds; the median of “TSA(without NAD+) / Primary screening (TSA) / delta Tm (K)” is about -0.07, and the highest 2% start at about 0.37. What follows is part of a selection rich in the highest values, with near analogues and random picks from the rest.
# Biological target: NAD-dependent deacetylase Sirtuin 1 (human, UniProt Q96EB6)
# Test: primary screen, delta tm
# Design: single well (n = 1)
# Details: 10 µM
# Experimental: A total of 3,192 compounds extracted from the proposed lists were first screened by thermal shift assay (TSA), which determined a melting temperature shift (ΔTm) of Sirtuin 1 upon the addition of a test compound at a concentration of 10 µM (n = 1) with primary hit criteria of ΔTm > 0.45 K or ΔTm < −1.5 K. Primary hits (48 compounds) were retested in the same assay at three concentrations (5, 10, 20 µM, n = 4) for hit confirmation and for dose-dependency check. Secondary hits (41 compounds) were checked their selectivity for Sirtuin 1 based on counterscreening on unrelated protein targets (bovine carbonic anhydrase (CA) and recombinant SH2 domain of hABL1 kinase (ABL1)) at three different concentrations (5, 10, 20 µM, n = 4), which yielded 38 hit compounds, hereafter referred to as TSA hits. The TSA screening above was conducted in the absence of NAD+.
# NAD-dependent deacetylase Sirtuin 1, sequence (Q96EB6 2-747 limits assumed): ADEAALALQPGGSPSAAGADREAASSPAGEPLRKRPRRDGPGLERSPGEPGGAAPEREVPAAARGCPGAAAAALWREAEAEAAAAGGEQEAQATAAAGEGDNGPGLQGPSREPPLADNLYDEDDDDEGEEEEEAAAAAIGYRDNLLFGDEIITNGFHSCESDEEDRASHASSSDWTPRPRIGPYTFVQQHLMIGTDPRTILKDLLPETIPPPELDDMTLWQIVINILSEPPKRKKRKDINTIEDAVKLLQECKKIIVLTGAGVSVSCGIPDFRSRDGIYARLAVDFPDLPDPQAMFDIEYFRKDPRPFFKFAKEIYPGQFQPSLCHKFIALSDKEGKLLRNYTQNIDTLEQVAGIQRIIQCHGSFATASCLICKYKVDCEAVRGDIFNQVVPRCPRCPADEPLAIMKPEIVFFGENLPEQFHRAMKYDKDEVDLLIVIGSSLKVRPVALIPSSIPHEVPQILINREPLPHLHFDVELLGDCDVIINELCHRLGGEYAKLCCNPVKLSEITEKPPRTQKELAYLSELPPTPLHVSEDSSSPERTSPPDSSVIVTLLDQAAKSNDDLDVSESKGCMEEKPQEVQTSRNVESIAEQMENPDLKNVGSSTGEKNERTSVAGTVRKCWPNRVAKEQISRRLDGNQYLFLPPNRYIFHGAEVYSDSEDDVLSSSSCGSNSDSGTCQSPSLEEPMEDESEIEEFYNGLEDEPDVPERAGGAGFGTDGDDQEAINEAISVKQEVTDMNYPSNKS
row,Structure (SMILES),TSA(without NAD+) / Primary screening (TSA) / delta Tm (K)
1,COc1ccc(N(C)S(=O)(=O)c2cccc(C(=O)Nc3ccc(Cl)cc3)c2)cc1,0.36
2,O=c1cc(CSc2nnc(Nc3ccccc3)s2)c2ccc(O)cc2o1,0.38
3,Cc1ccc(C(=Nc2c(C)cc(C)cc2C)c2ccc(C)cc2)cc1,-0.04
4,O=C1NC(=S)NC(=O)C1=NNc1c(F)cccc1F,-0.08
5,CN(C(=O)Cc1ccc(NC(=O)NCc2ccc(-n3cncn3)nc2)cc1)c1ccccc1,0.08
6,Cc1ccc(N(C)S(=O)(=O)c2cccc(C(=O)Nc3cccc(C#N)c3)c2)cc1,0.43
7,COc1ccc(N(C)S(=O)(=O)c2cccc(C(=O)Nc3ccc(C)cc3)c2)cc1,0.17
8,CCc1c(C)c(C#N)c2nc3ccccc3n2c1S,0.39
9,COc1ccc(NC(=S)NN)cc1OC,0.37
10,O=C1CCCN1Cc1ccc(-c2ccccc2CNC(=O)C23CC4CC(CC(C4)C2)C3)cc1,-0.28
11,Cc1ccc(-c2nn(-c3ccccc3)cc2C(=O)Nc2cccc(S(=O)(=O)N3CCOCC3)c2)cc1,0.07
12,COc1ccc(-c2nn(-c3ccccc3)cc2CN(CCCCCCN(Cc2cn(-c3ccccc3)nc2-c2ccc(OC)cc2)C(=O)CCC(=O)O)C(=O)CCC(=O)O)cc1,0.37
13,CCCn1nnnc1CN1C(=O)NC(Cc2c[nH]c3ccccc23)C1=O (stereo not shown),-0.28
14,CCCOC(=O)c1ccc(NC(=O)c2cccc(S(=O)(=O)N(C)c3ccc(OC)cc3)c2)cc1,0.35
15,CN(c1ccccc1)S(=O)(=O)c1cccc(NC(=O)CNc2cccc3ccccc23)c1,0.17
16,NC(=O)c1cc2c(ccc3ccccc32)o/c1=N\c1ccc(Br)cc1,-0.32
17,Cc1nc2c(C(N)=O)ncn2c(C)c1CCC(=O)Nc1ccc(F)c(C(N)=O)c1,0.02
18,O=C1NC(=S)N/C1=C\c1cc(Br)ccc1O,-0.23
19,O=C(CCc1c[nH]c2ccccc12)Nc1nnc(-c2ccccc2)o1,0.52
20,CCOc1ccc(/C=C(/C#N)C(=O)c2c[nH]c3cc(F)ccc23)cc1,0.06
21,O=C(COC(=O)CNC(=O)C12CC3CC(CC(C3)C1)C2)Nc1ccccc1Cc1ccccc1,0.13
22,O=C(Cn1[nH]c(=O)c2ccccc2c1=O)NC1CCCc2ccccc21 (stereo not shown),0.19
23,Cc1nc(-c2ccc(CCNC(=O)c3ccc(NC(N)=O)cc3)s2)cs1,0.23
24,Cc1ccc2c(c1)c(=O)n(C)c1nnc(CN3CCc4ccccc4C3)n21,-0.32
25,CCC(N)C(N)=O (stereo not shown),-0.22

row,Structure (SMILES),TSA(without NAD+) / Primary screening (TSA) / delta Tm (K)
1,NC(=O)c1ccc(C(=O)OCC(=O)c2cc3ccccc3o2)cc1,-0.38
2,O=c1cc(CSc2nnc(-c3ccccc3)o2)c2cc3c(cc2o1)CCC3,-0.18
3,N#Cc1cc(Br)ccc1NCC1(CCO)CCOC1 (stereo not shown),-0.24
4,CCNC(=O)c1cccc(NC(=O)C2CCN(S(=O)(=O)c3cc(C(C)(C)C)ccc3C)CC2)c1,0.17
5,COc1ccc(N(C)S(=O)(=O)c2cccc(C(=O)Nc3ccc(Br)cc3)c2)cc1,0.36
6,NC(=O)C1CCN(c2ncnc3sc4c(c23)CCCCC4)CC1,0.36
7,CN(c1ccccc1)S(=O)(=O)c1cccc(NC(=O)c2ccc(C(N)=O)cc2)c1,0.02
8,Cc1c(CCC#N)c(Cl)n2c(nc3ccccc32)c1C#N,-0.04
9,Cc1cccc(-n2ccnc2SCC(=O)Nc2ccc(S(=O)(=O)Nc3nccs3)cc2)c1C,0.08
10,Cc1nc2cc(C(=O)Nc3ccc(NC(=O)N4CCCCCC4)cc3)ccc2n1C,-0.04
11,CC(=O)Nc1ccc(NC(=O)c2cccc(S(=O)(=O)N(C)c3ccc(C)cc3)c2)cc1,-0.11
12,COc1cccc(C2C(C(=O)c3ccc(Cl)cc3)=C(O)C(=O)N2CCCN2CCOCC2)c1 (stereo not shown),-0.12
13,N#Cc1c(Cn2nnc3ccccc3c2=O)cn2ccccc12,0.07
14,Cc1ccc(N(C)S(=O)(=O)c2cccc(C(=O)Nc3cccc(C(=O)NC4CC4)c3)c2)cc1,0.06
15,Cc1ccc(C23CC4CC(CC(C(=O)OC(C)C(=O)Nc5ccc(S(N)(=O)=O)cc5)(C4)C2)C3)cc1C (stereo not shown),0.48
16,COc1ccc(NC(=O)CSc2nnc(Nc3ccc(SC(F)F)cc3)s2)cc1OC,0.73
17,CC(O)CC(C)(C)CNC(=O)Nc1ccc(F)cc1 (stereo not shown),-0.13
18,Cc1ccccc1N1C(=O)c2ccc(C(=O)OCC(N)=O)cc2C1=O,-0.08
19,NC(=O)C1CCN(c2nc(-c3cccnc3)nc3sc4c(c23)CCCC4)CC1,0.33
20,COc1ccccc1NC(=O)COc1ccc(C(=O)OCC(=O)NC23CC4CC(CC(C4)C2)C3)cc1OC,0.08
21,O=C1/C(=C/c2ccccc2)Oc2cc(O)ccc21,0.08
22,CN(c1cccc(Cl)c1)S(=O)(=O)c1cccc(C(=O)Nc2cc(C(N)=O)cc(C(N)=O)c2)c1,0.15
23,CN(c1ccccc1)S(=O)(=O)c1cccc(NC(=O)CCc2c[nH]c3ccccc23)c1,0.38
24,O=C(NO)c1cccc(C(F)(F)F)c1,-0.13
